Assay results: PubChem BioAssay
Activity calls are given as the source filed them.

Assays:
Albumin (Bos taurus) = Albumin (Bos taurus) (UniProt P02769); test: compounds binding labelled BSA control protein – biochemical, small-molecule microarray, Alexa647 label, 635/667 nm fluorescence, artefact control for SMM control protein annotation, profiling panel (AID 1118); conditions: BSA-A647 binding, fluorescence 635 nm, higher = more signal;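 also: score merges 667 nm emission intensity and signal-to-noise per printed compound spot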
[1] = probe aXIP binding to arrayed compounds – biochemical, NeuroSMM set, 635/667 nm fluorescence, primary screen (AID 1119); conditions: small-molecule microarray, higher = more signal, called active from +8 up or from −8 down;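 also: probe is the protein aXip251-270 applied at 1 µg/mL to compound-printed slides; binding of probe to printed compounds measured as 667 nm fluorescence plus signal to noise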
[2] = probe aNOTCH3 binding on compound microarray – biochemical, small-molecule microarray, 635/667 nm fluorescence, primary screen (AID 1120); conditions: higher = more signal;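 also: probe is a biotin-tagged antibody raised against NOTCH3 rather than NOTCH3 protein; score merges spot fluorescence near 667 nm with spot signal to noise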
[3] = probe aNOTCH2 binding on compound microarray – biochemical, small-molecule microarray, 635/667 nm fluorescence, primary screen (AID 1121); conditions: higher = more signal;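 also: score merges feature fluorescence read at 667 nm with its signal to noise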
[4] = biological target: Carbonic anhydrase 2 (Homo sapiens) (UniProt P00918); test: compounds binding carbonic anhydrase 2 – biochemical, small-molecule microarray, Alexa647-labelled CAII, profiling panel (AID 1122); conditions: CAII-A647 binding fluorescence, higher = more signal
[5] = COS7 lysate on small-molecule microarray, probe aHis, 635 nm (AID 1123); conditions: COS7 cell lysate, fluorescence, higher = more signal;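 also: z-score combines 667nm fluorescence intensity with signal-to-noise per printed compound spot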
[6] = probe aLAP1 signal on lysate-treated microarray – cell lysate, small-molecule microarray, COS7 lysate, primary screen (AID 1124); conditions: probe aLAP1, fluorescence, higher = more signal;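 also: lysate comes from COS7 cells expressing LAP1 and is applied at 0.3 µg/mL; score merges spot fluorescence near 667 nm with signal-to-noise over triplicate slides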
Sam68 (KHDRBS1) = test: compounds binding KHDRBS1 protein – biochemical, small-molecule microarray, 635 nm fluorescence, primary screen (AID 1125); conditions: higher = more signal;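 also: score merges 667 nm channel intensity with signal to noise over triplicate slides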
[7] = tested on: Chordin-like protein 2 (CHRDL2); test: compounds binding chordin-like 2 – biochemical, small-molecule microarray, 635 nm fluorescence, primary screen (AID 1126); conditions: fluorescence 635 nm, higher = more signal;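 also: printed compound slides probed with Chrdl2 protein at 4 µg/mL for 1 h at 4 C; score merges 667 nm emission intensity with signal to noise over three replicate slides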
[8] = biological target: Concanavalin-A (Canavalia ensiformis) (UniProt P02866); test: compounds binding concanavalin A lectin – biochemical, small-molecule microarray, Alexa647 label, 635 nm, artefact control for SMM control protein annotation, primary screen (AID 1127); conditions: ConA-A647 binding fluorescence, higher = more signal;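 also: z combines 667 nm emission intensity with signal-to-noise across three replicate slides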
Sequence of Concanavalin-A (Canavalia ensiformis) (P02866 whole entry, looked up): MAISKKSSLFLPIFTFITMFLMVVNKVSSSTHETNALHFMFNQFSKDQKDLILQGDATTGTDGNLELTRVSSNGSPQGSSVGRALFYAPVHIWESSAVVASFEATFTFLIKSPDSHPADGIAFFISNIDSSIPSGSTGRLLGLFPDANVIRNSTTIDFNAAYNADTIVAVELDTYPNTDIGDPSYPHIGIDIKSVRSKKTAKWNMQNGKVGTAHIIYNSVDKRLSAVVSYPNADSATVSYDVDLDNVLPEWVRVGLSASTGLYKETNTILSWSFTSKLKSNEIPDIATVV

Sequence of Albumin (Bos taurus) (P02769 whole entry, looked up): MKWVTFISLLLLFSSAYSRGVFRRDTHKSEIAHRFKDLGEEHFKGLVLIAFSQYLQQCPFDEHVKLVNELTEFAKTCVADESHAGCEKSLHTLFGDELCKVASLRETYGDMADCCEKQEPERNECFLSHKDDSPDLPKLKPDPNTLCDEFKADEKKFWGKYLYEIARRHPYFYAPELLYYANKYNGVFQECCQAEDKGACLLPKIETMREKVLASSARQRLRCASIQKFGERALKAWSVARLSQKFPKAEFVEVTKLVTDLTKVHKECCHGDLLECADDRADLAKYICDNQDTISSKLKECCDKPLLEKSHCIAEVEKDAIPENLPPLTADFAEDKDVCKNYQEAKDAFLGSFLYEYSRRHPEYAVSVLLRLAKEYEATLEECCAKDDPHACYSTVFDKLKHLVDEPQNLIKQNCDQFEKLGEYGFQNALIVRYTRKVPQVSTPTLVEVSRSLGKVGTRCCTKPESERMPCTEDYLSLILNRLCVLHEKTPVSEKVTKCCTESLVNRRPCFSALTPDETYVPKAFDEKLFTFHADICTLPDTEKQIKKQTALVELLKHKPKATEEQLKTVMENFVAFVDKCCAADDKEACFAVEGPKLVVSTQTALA

Row | SMILES | composite z-score (Albumin (Bos taurus)) | composite Z-score [1] | composite z-score [2] | composite z-score [3] | composite z-score [4] | composite z-score [5] | composite z-score [6] | composite z-score (Sam68 (KHDRBS1)) | composite z-score [7] | composite z-score [8]
1 | C=CCN1C(=O)[C@]2(O[C@H](CCn3cc(CCO)nn3)[C@@H]([Si](C)(C)c3ccc(OC)cc3)[C@@H]2C)c2cc(N3CCOC3=O)ccc21 | 0.617 | -0.217 (inactive) | -0.161 | -0.104 | 0.368 | 1.88 | 1.21 | 0.448 | -0.34 | 1.13
2 | C#C[C@@H]1Oc2ccccc2S(=O)(=O)N2CCC[C@H]12 | -0.13 | 0.235 (inactive) | -0.063 | -0.185 | 0.256 | -1.2 | -0.34 | -1.29 | 0.424 | -0.512
3 | CC(C)NC(=O)[C@@]1(c2ccc([N+](=O)[O-])cc2)CC(=O)N(CC23CC4CC(CC(C4)C2)C3)[C@@H]1c1ccc(CO)cc1I | -0.0212 | 0.567 (inactive) | 0.299 | 0.23 | 0.241 | 0.997 | 1.04 | 1.27 | 0.111 | 0.93
4 | CCOC(=O)C1=CCC(c2cc3ccccc3[nH]2)NC1 (stereo not given) | 0.653 | 0.0894 (inactive) | 0.173 | 0.069 | 0.63 | 1.7 | 0.944 | 0.689 | 0.215 | -0.668
5 | COCC(=C=CC[C@@H](O)c1ccccc1OCCO)CCO | -0.0934 | 0.493 (inactive) | 0.0596 | -0.0811 | 0.763 | 0.994 | -0.0546 | 0.567 | 0.22 | -0.192
6 | CC(CCC(=O)OC[C@H]1O[C@H](C#Cc2ccccc2)C=C[C@@H]1Oc1ccc(C)cc1)=NOC[C@@H](O)COCc1ccco1 | -0.515 | -0.142 (inactive) | -0.781 | -0.306 | -0.451 | -0.128 | -0.547 | -1.96 | -3.83 | -3.95
7 | CC(C)=CCCC(C)=CCON=C1[C@H]2CCn3c(=O)n(Cc4cc5c(cc4Cl)OCO5)c(=O)n3[C@H]2[C@H](O)[C@@H]2O[C@H]12 | -0.0415 | -0.116 (inactive) | 0.204 | -0.131 | -0.158 | -0.605 | 0.0561 | -0.218 | 1.08 | 0.598
8 | CN1C(=O)C2C(C1=O)C1C=C(CCCO)C2C(c2ccc(CN3CCCC3)cc2)N1C (stereo not given) | -0.356 | -0.816 (inactive) | -0.068 | -0.0907 | -0.221 | -0.377 | 0.0357 | 0.239 | 0.0976 | -0.56
9 | CCCNC(=O)[C@@H]1c2ccccc2C(=O)N(c2ccc(C)cn2)[C@H]1c1ccc(CO)cc1 | 0.206 | -0.207 (inactive) | -0.305 | -0.109 | 0.769 | -0.018 | -0.514 | -0.646 | -0.382 | -0.984
10 | C#CCCCON=C1C[C@@H](O)[C@@H](O)[C@@H]2[C@@H]3C(=O)N(Cc4ccccc4)C(=O)[C@@H]3CC[C@H]12 | 0.344 | 0.497 (inactive) | -0.056 | -0.2 | -0.009 | 0.363 | -0.316 | -0.0716 | 0.477 | 0.372
11 | CO[C@@H]1COC(=O)CC=C[C@@H](C)[C@H](OC)COC(=O)[C@H](COCc2ccccc2)NC(=O)CC=C[C@H]1C | -1.39 | 0.0898 (inactive) | -0.0584 | -0.197 | -0.654 | -0.925 | -0.23 | -0.978 | 1.22 | -3.99
12 | O=C1[C@H]2[C@H]3[C@H](O)[C@H](O)CC(=NO[C@@H]4O[C@H](CO)[C@@H](O)[C@H](O)[C@H]4O)[C@H]3CC[C@H]2C(=O)N1C1CCCCC1 | 0.785 | -0.0164 (inactive) | 0.11 | -0.112 | 0.124 | 0.197 | 0.3 | 1.3 | -0.298 | -0.316
13 | COC(=O)c1c(CC[C@@H](CO)NC(=O)N[C@H](Cc2ccccc2)Cn2cc(-c3ccccc3N)nn2)oc(C(C)=O)c1C(=O)OC | 0.484 | -0.202 (inactive) | 0.237 | 0.115 | 0.0874 | 1.31 | 0.481 | 0.938 | 0.509 | -0.0831
14 | Cc1ccc(F)cc1S(=O)(=O)N[C@@H]1CCN(Cc2ccc(CC(C)C)cc2)C1 | 0.118 | -0.316 (inactive) | -0.249 | -0.208 | 0.013 | 0.193 | 0.172 | 0.499 | 0.266 | -1.47
15 | Cn1cccc1C(O)C1C=CC2C(=O)NC(=O)C2N1Nc1ccccn1 (stereo not given) | 0.809 | 0.0019 (inactive) | -0.0166 | -0.171 | 0.914 | -0.318 | 0.503 | -1.45 | 0.148 | -0.0954
16 | O=C1[C@H]2[C@H]3[C@H](O)[C@H](O)CC(=NOC[C@@H](O)COCc4ccco4)[C@H]3CC[C@H]2C(=O)N1C1CCCCC1 | -0.709 | -0.47 (inactive) | 0.0459 | -0.258 | -0.379 | -0.317 | -0.342 | 0.191 | 1.42 | -0.843
17 | COc1ccc(O[C@H]2C=C[C@@H](c3ccccc3)O[C@@H]2CON=C[C@@H](C)[C@H](OCc2ccccc2)C(C)C)cc1 | -0.136 | -0.236 (inactive) | -0.245 | -0.198 | -0.89 | -0.53 | -0.419 | -1.67 | -0.163 | -0.409
18 | CC(C)(C)N1CC=CC23O[C@@H]4C=CCCOC(=O)C4[C@H]2C(=O)N(CCCCCO)[C@@H]3C1=O (stereo not given in full) | 0.568 | 0.08 (inactive) | 0.285 | -0.175 | 0.874 | 0.518 | 0.726 | 0.598 | -0.503 | -0.339
19 | COC(=O)[C@H](C)NC(=O)CCC1CC(OC(=O)NCc2cccc3ccccc23)CC2(CCCC(COC(=O)NCC3CCCCC3)O2)O1 (stereo not given in full) | -0.409 | -0.551 (inactive) | 0.175 | -0.0984 | 0.612 | 1.61 | 0.486 | 1.29 | 0.62 | 1.12
20 | COc1ccc([Si](C)(C)[C@H]2[C@H](CCO)O[C@@]3(C(=O)N(Cc4cccc(NC(=O)[C@H](C)O)c4)c4ccccc43)[C@@H]2C)cc1 | 0.564 | 1.49 (inactive) | 0.0306 | -0.13 | 0.395 | 1.55 | 0.335 | 1.27 | 0.189 | 1.11
21 | COC(=O)[C@]1(CO)N=C(c2ccc(OCCCO)cc2)O[C@@H]1c1ccccc1N=[N+]=[N-] | -1.02 | 1.73 (inactive) | -0.112 | -0.0629 | 0.771 | 4.01 | 0.758 | 1.29 | 0.94 | 0.545
22 | CCOC(=O)NN=C1C[C@@H](O)[C@@H](O)[C@@H]2[C@@H]3C(=O)N(C4CCCCC4)C(=O)[C@@H]3CC[C@H]12 | 0.801 | -0.0662 (inactive) | 0.0242 | -0.037 | -0.0418 | 0.387 | 0.16 | 0.458 | 0.0341 | 0.357
23 | Cc1cc(C)c(-c2cc([C@H](C)ON=C3[C@H]4CCn5c(=O)n(-c6ccccc6)c(=O)n5[C@H]4[C@H](O)[C@@H]4O[C@H]34)on2)c(C)c1 | 0.652 | -0.853 (inactive) | 0.125 | -0.205 | 0.311 | 0.486 | 0.0647 | 0.416 | 0.231 | 0.706
24 | CN1C(=O)C2C=CC(C(O)c3ccc(Br)cc3)N(N(c3ccccc3)c3ccccc3)C2C1=O (stereo not given) | 0.296 | 0.49 (inactive) | -0.0003 | -0.0976 | 0.106 | 1.04 | -0.068 | 0.676 | -0.815 | 0.951
25 | CC(C)CON=C1C[C@@H](O)[C@@H](O)[C@@H]2[C@@H]3C(=O)N(Cc4ccccc4)C(=O)[C@@H]3CC[C@@H]12 | 0.0737 | 0.156 (inactive) | -0.0679 | -0.153 | -0.111 | -0.137 | -0.0468 | 0.631 | 0.716 | -0.0393
26 | COc1cccc([C@@H]2Oc3ccc(Br)cc3C(=O)[C@H]2O)c1 | 0.705 | 0.38 (inactive) | -0.0111 | -0.084 | 0.439 | 0.599 | 0.214 | 0.26 | 0.432 | 1.11
27 | CC(CCC(=O)OC[C@H]1O[C@H](C#Cc2ccccc2)C=C[C@@H]1Oc1ccc(C)cc1)=NO[C@@H](C)c1cn([C@H](CO)Cc2ccccc2)nn1 | 0.0449 | -0.684 (inactive) | 0.0026 | -0.0907 | -0.122 | -0.053 | -0.592 | 0.297 | 0.145 | 0.27
28 | C=CC[C@@H]1C=C[C@H](ON=C[C@@H](OC)[C@H](C)C=CCC(=O)OC)[C@@H](CO)O1 | -0.286 | 0.0176 (inactive) | 0.062 | -0.0242 | 0.131 | 0.336 | -0.108 | 0.496 | 0.075 | -0.225
